Bioassay records deposited in PubChem BioAssay by National Center for Advancing Translational Sciences (NCATS).
An excerpt weighted towards active compounds, which were near 19% of everything screened.
Pf growth 96h – Primary qHTS for delayed death inhibitors of the malarial parasite plastid, 96 hour incubation; P. falciparum luciferase reporter growth, 96 h; Potency, µM (top dose mostly 28.7 µM), for the others: at the highest dose activity change, negative = inhibition, usual class: inhibitors; hit rate 6.9% among 320,000; note: potency is the fitted concentration of half-maximal effect; % is set by controls: 0 for no effect and ±100 for the full control effect
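Compounds incubated with erythrocytes infected by luciferase-expressing P. falciparum (2% hematocrit, 0.05% parasitemia final) for 96 hours, 37 C in 5% CO2. Growth inhibition scored as decreased luciferase luminescence.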
Shiga toxin inh – A qHTS for Small Molecule Inhibitors of Shiga Toxin; Vero cells, Shiga toxin protein synthesis inhibition reporter; inhibition, % at 38.7 µM; hit rate 9.2% among 290,000; in the data active = inhibition mostly above about 28%, no sharp cut-off; inactive = mostly below about 43%; note: 0% is about no effect
Cycloheximide cs – Cycloheximide Counterscreen for Small Molecule Inhibitors of Shiga Toxin; cell reporter, cycloheximide protein synthesis inhibition counterscreen; max response, %; hit rate 12% among 300,000; in the data active = max response mostly above about 13%, no sharp cut-off; inactive = mostly below about 14%; note: read at 38.3 µM for the half of the compounds with a filed dose; 0% is about no effect
Pf growth 48h – Primary qHTS for delayed death inhibitors of the malarial parasite plastid, 48 hour incubation. P. falciparum luciferase growth in erythrocytes, 48 h. Potency, µM (doses to about 28.7 µM), for inactives: at the highest dose activity change, negative = inhibition, actives largely listed as inhibitors. hit rate 5.9% among 310,000; note: potency is the fitted concentration of half-maximal effect; % is set by controls: 0 for no effect and ±100 for the full control effect
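First compound was added to culture medium, then infected red cells at 0.1% parasitemia and 2% hematocrit (final). After incubation at 37 C under 5% CO2, luciferase detection reagent was dispensed and light output recorded.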
Lassa entry inh – qHTS for Inhibitors of binding or entry into cells for Lassa Virus; Lassa virus pseudotype entry inhibition, cell reporter; Potency, µM (doses to about 37.9 µM), for inactives: at the top dose activity change, negative = inhibition, actives largely listed as inhibitors; hit rate 1.2% among 300,000; AID 540256, 2011; calls by dose curve; tested in HEK293 cells; note: potency is the fitted concentration of half-maximal effect; % is set by controls: 0 for no effect and ±100 for the full control effect; nearly all actives have a fitted effect of over 50% in size
Marburg entry inh – qHTS for inhibitors of binding or entry into cells for Marburg Virus; Marburg virus pseudotyped entry inhibition, cell reporter; Potency, µM (series often up to 37.8 µM), inactives show top-dose activity change, negative = inhibition, hits mostly inhibitors; hit rate 1.8% among 300,000; calls by dose curve; tested in HEK293 cells; note: potency is the fitted concentration of half-maximal effect; % is set by controls: 0 for no effect and ±100 for the full control effect
* marks the source's active call; other numbers are inactive results; ? = inconclusive; . = no result given; [ ] = remark or other dose. Unless noted, calls come from the whole dose curve; as a rule, active = well fitted inhibition curve with a large enough effect; inconclusive = small, poorly fitted or top-dose-only effect, or another doubt; inactive = no such curve, though single readings can be large or run the other way.

SMILES	Pf growth 96h	Shiga toxin inh	Cycloheximide cs	Pf growth 48h	Lassa entry inh	Marburg entry inh
O=C1c2cccc3cccc(c23)C(=O)N1CCN1CCN(C(=S)Nc2ccccc2)CC1	15µM*	-11	1	42%	-30%	-24%
COc1ccc(-c2csc3ncnc(N4CCN(S(=O)(=O)c5cccs5)CC4)c23)cc1	0%	.	.	?	?	?
Cc1cccc2cc(/C=C/C(=O)c3ccco3)c(Cl)nc12	31%	16	12*	?	5%	10%[46.1 µM]
COc1ccc(Nc2nc(-c3ccc(OC)cc3)c(CCC(=O)O)s2)cc1	-7%	-6	2	1%	5%	-4%[46.1 µM]
Cc1cc(C)cc(N(CC(=O)NCc2ccccc2)C(=O)CCC(=O)Nc2ccccn2)c1	5%	-7	-8	2.1µM*	?	-15%[46.1 µM]
C=CCn1c(-c2ccc(OC)cc2)nc2ccccc21	0%	30*	36*	2%	12%	-6%
COc1ccc(C(=O)N2CCC(n3nccc3NC(=O)C3CC3)CC2)cc1F	19%	-6	9	?	.	.
Cc1ccc(C(=O)COC(=O)c2cc(=O)[nH]c3ccccc23)cc1C	-5%	150*	24*	34%	?	?
C=CCn1c(O)c(/C=C2\C=Nc3ccccc32)c(=O)[nH]c1=O	4%	13	2	-2%	-19%[46.1 µM]	12%[46.1 µM]
Brc1cccc(-c2nc3cccnc3nc2-c2cccc(Br)c2)c1	?	.	1	0%	.	.
Cc1c(C=NNc2ccccc2)[nH]c(=O)[nH]c1=O	.	.	.	.	6%	-3%
Cc1cccc(Sc2c([N+](=O)[O-])ncn2C)n1	?	-13	-4	-13%	-3%	-22%
CC(=O)Nc1c(F)c(F)c(F)c(F)c1F	0%	-4	2	1%	.	.
Cc1ccc(C(=O)/C=C/c2ccccc2)o1	?	61	40*	.	5%	-1%
CCN(CC)S(=O)(=O)c1ccc2[nH]cc(C(=O)NCCCN3CCCCC3)c(=O)c2c1	?	-5	-4	?	?	?
COc1ccc(/C=N/NC(=O)c2ccc3nc[nH]c3c2)cc1OC	135%	1	1	-9%	.	.
Cc1ccc(CNS(=O)(=O)CCNC(=O)c2ccc3c(c2)OCO3)cc1	49%	.	.	20%	11%[46.1 µM]	-12%
CNC[C@H](CC1CCCCC1)NC[C@H](CO)NCC1(c2ccccc2)CC1	?	-3	-2	?	.	.
CC(C)C1COC(c2cccc3ccccc23)=N1 (centres undefined)	274%	136*	76*	180%	?	?
CCOC(=O)c1ccc(NS(=O)(=O)c2ccc(-c3coc(C)n3)cc2)cc1	22%	-7	2	17%	.	.
COc1ccc(C(=O)N2CCCC(Nc3ccc(F)cc3)C2)cc1F (centres undefined)	10µM*	-8	-2	24%	-7%	-3%
COc1ccccc1-c1nnc2sc(-c3ccc(N(C)C)cc3)nn12	12µM*	-26	-3	?	?	?
Cc1ccc(C(=O)N2CCN(CCc3ccncc3)CC2)cc1	.	.	.	.	-6%[46.1 µM]	?
CCOC(=O)N1N=C(c2ccc(C)cc2)CC1(O)C(F)(F)F (centres undefined)	226%	36*	15*	116%	-24%	?
O=C(Nc1ccc(Cc2ccncc2)cc1)c1ccco1	?	81*	24*	50%	-2%	-9%
SMILES	Pf growth 96h	Shiga toxin inh	Cycloheximide cs	Pf growth 48h	Lassa entry inh	Marburg entry inh
CCN1C(=O)[C@H]2[C@@H](c3ccc(-c4ccc(Cl)c(Cl)c4)c(OC)c3)N[C@@](C)(C(=O)OC)[C@H]2C1=O	0.93µM*	.	.	2.1µM*	.	.
O=C(c1cc(F)c(F)c(F)c1F)N1CCN(C(=O)C2CCCO2)CC1 (centres undefined)	.	.	.	.	7%	8%
CC1CCCC(C)N1C(=O)COC(=O)CNC(=O)c1ccccc1 (centres undefined)	?	.	.	-1%	13%	8%
Cc1cccc(NC(=O)Cc2noc3ccccc23)c1C	32%	34*	22	32%	16%	1%
O=C(Nc1ccc(N2CCCCC2)c(Cl)c1)c1ncn[nH]1	-5%[5.75 µM]	8	10	0.47µM*	?	-17%
CC1(C)CCC(=O)N2CC[C@H]3C[C@H](OC(=O)Nc4ccc(Br)cc4)C[C@@H]1[C@H]32	0%	19	22*	1%	.	.
CCOc1ccccc1/C=N/NC(=O)c1cc(C(C)C)[nH]n1	4%	65*	36*	-1%	26%	12%[46.1 µM]
O=[N+]([O-])c1cccc(CN2C(COCc3ccccc3)CCC=CS2(=O)=O)c1 (centres undefined)	.	82*	38*	.	.	.
CC(C)C(=O)NC(c1cccc([N+](=O)[O-])c1)c1c(O)ccc2ccccc12 (centres undefined)	2%	-11	-1	4.7µM*	10%	-23%[46.1 µM]
O=C(Nc1nc(-c2ccc(F)cc2)cs1)c1cccnc1	-6%	15	13	-15%	?	-28%[46.1 µM]
O=C(Nc1ccccn1)Nc1ccccc1Cl	16%	50*	32*	61%	.	.
CCOC(=O)CSc1nc2ccccc2c(=O)n1NC(=O)c1ccccc1	7.4µM*	66*	37*	347%	-7%	-7%
Cc1ccc(C(C)C)c(OCC(=O)NCC2(N(C)C)CCCCC2)c1	.	.	.	.	-4%[46.1 µM]	?
CC(C)N(C(=O)N1CCN(c2ccnc3cc(Cl)ccc23)CC1)C(C)C	8.3µM*	-15	0	8.3µM*	11µM*	?
COc1ccc2[nH]c(=O)c(CN(CC3CCCO3)C(=O)Nc3ccccc3OC)cc2c1 (centres undefined)	.	-14	2	?	?	?
COC(=O)CSc1nc2ccc(N)cc2s1	3%	25	19*	11%	5%	?
Cc1ccc(-c2csc(NC(=O)c3ccc([N+](=O)[O-])o3)n2)cc1	2.6µM*	19	12	13µM*	?	?
CCC1CCCCN1CCCNC(=O)c1ccc2nc(N3CCCCC3)sc2c1 (centres undefined)	?	17	15	-21%	.	.
CCc1nc(Nc2ccc(F)cc2)c2oc3ccccc3c2n1	?	45	36*	?	.	.
Cc1cccn2c(=O)c3cc(C(=O)N4CCCC(C)C4)sc3nc12 (centres undefined)	?	25	19	33%	?	26%[46.1 µM]
Cc1ccc(NC(=O)N(CCC(=O)O)Cc2ccccc2)cc1	17%	-9	-1	13%	-22%	-16%[46.1 µM]
